These results are taken from ChEMBL document CHEMBL3988442, “University of Dundee, Small-Polar-MMV Screening Library” (2021).

Screen size: about 48,000 compounds; about 13,000 (27%) showed an effect of 50% or more. The list shows a part of the results.

The subject of this test is Wolbachia pipientis. Kind of test: Anti-Wolbachia Cell-Based Screen. In kind it is functional. More on the design: scale not given: in the data most compounds retested in dose-response had high values. To be noted: 5 µM.
Consider `CCCc1cc(CNC(=O)C2CCOc3ccccc3C2)on1` (stereo unspecified), for which the “Percent Effect” value is given as 6.963%. To `CC(C)(C)c1noc(CN2CCN(C(=O)c3cccs3)CC2)n1` belongs -8.519%. To `CC(=O)N1CC2C[C@]2(NC(=O)c2ccco2)C1` (stereo partly specified) belongs -12.88%; to `CSC(C)CCN1CCC(n2cc(C3CCCCC3)nn2)CC1` (stereo unspecified), -13.53%. On to `Fc1ccc(CNC2CCN(CCc3ccncc3)CC2)cc1F`, for which the “Percent Effect” value was -3.888%. To `CN(C)c1nc(NCc2cccnc2N)ncc1F` belongs 20.84%; to `CC(C)Cc1noc(CN2CCC(C(=O)NCC3CCCO3)CC2)n1` (stereo unspecified), 11.96%. To `CCOc1ccc2ccccc2c1CNCC1CCS(=O)(=O)C1.Cl` (stereo unspecified) belongs -1.499%; to `CCS(=O)(=O)N1CCC2(CN(C(=O)c3cscn3)C2)C1`, 7.529%; to `O=C(c1ccncc1Cl)N1CCN(Cc2ccco2)C(CCO)C1` (stereo unspecified), -0.1352%. To `COc1ccc(C(=O)NC2CC2)c(OC2CCN(CCCSC)CC2)c1` belongs -3.444%; to `COc1ccc(C(=O)NCCCC2(C3OCCO3)CCOCC2)cc1`, 0.9631%. In the case of `O=C(c1nnn(-c2ccc(C(F)(F)F)cc2)n1)N1CC(O)C1`, the “Percent Effect” value is reported as 9.515%. To `CC(=O)Nc1nc(-c2ccc(C)c(C)c2)c[nH]1` belongs -24.79%; to `Cc1c(-c2ccccc2)ncn1CCCNc1cccnc1`, -10.09%. Then `CCc1noc(CNC2CCCN(Cc3noc(C4CC4)n3)C2)n1` (stereo unspecified), with 122.3%. To `Cc1ccc(C2(O)CCN(C(=O)CCn3c(C)cccc3=O)CC2)nc1` belongs 106.7%. For the molecule `CCc1nc(CN(C)CC(c2cccs2)N2CCOCC2)no1` (stereo unspecified), the “Percent Effect” value is -2.837%. To `Cn1cc(S(=O)(=O)N2CCCC2CC(=O)c2cccs2)cn1` (stereo unspecified) belongs -23.33%; to `Cc1nnnn1CCC(=O)N1CCC2(CCC(=O)N(CC3CC3)C2)CC1`, 115.6%. To `C[S+]([O-])c1nncn1CC(=O)c1cccc(Br)c1` (stereo unspecified) belongs -3.709%. To `COCCNC(=O)Cn1c(-c2cccc(Cl)c2)nc(C)c(CCO)c1=O` belongs 141.8%. As for `O=C(NC1(C(=O)NCC2CC2)CCCC1)C1Cc2cc(F)ccc2O1` (stereo unspecified), the “Percent Effect” value turned out to be -11.6%. Then `CCOC(=O)C1CSCCN1C(=O)c1ccc(-n2nc(C)cc2C)cc1` (stereo unspecified), with 16.86%; and `c1ccc(-n2ccc(CN3CCCC3Cn3cncn3)n2)cc1` (stereo unspecified), with 128.5%. Turning to `CCOC1CCCN(C(=O)c2cnc3c(cnn3C3CCCC3)c2)C1` (stereo unspecified), the “Percent Effect” value was -8.504%. Take `Fc1ccc(NCc2ccncc2)c(OC(F)F)c1`: the “Percent Effect” value is recorded as -6.491%. Then `Cc1cnc(NC(=O)c2ccc(-n3ncc(C#N)c3N)cc2)s1`, with -16.88%. For `Cc1nc(CN2CCCn3cnc(COCC4CC4)c3C2)cs1.O=C(O)C(F)(F)F`, the “Percent Effect” value is listed as -1.787%. Turning to `Cc1ccc(CNC(=O)Cn2c(=O)c3cccnc3n2C)cc1F`, the “Percent Effect” value is reported as 105.8%. Then `Cc1nc(-c2ccsc2)ccc1C(=O)N1CCn2c(C)nnc2C1`, with -2.134%; and `CCC(C)NC(=O)CS(=O)(=O)Cc1ccccc1Cl` (stereo unspecified), with -0.4939%; and `CC(C(=O)N(C)Cc1ccc(Br)o1)n1cncn1` (stereo unspecified), with -10.62%. Take `O=C(NCC1(O)CCc2ccccc2C1)c1cccs1` (stereo unspecified): the “Percent Effect” value is on record as -6.747%. Then `Cc1ccc(C#N)c(N2CCCC(c3nccn3Cc3cscn3)C2)n1` (stereo unspecified), with 8.413%; and `CC(C)n1nc2c(cc1=O)CN(CC(=O)N(C)c1nccs1)CC2`, with -24.74%. To `Cc1c(Cl)cc(C(=O)N(CCO)Cc2nccn2C)cc1Cl` belongs -0.9396%; to `CC(C)CN1CC2(CCN(C(=O)C(O)c3cccc(Cl)c3)CC2)CC1=O` (stereo unspecified), 4.909%; to `Cc1ccc(F)cc1S(=O)(=O)NCc1[nH]ncc1Br`, -6.756%. Then `CSc1nccc(N2C[C@@H](CN3CCCCC3)[C@@H](CO)C2)n1`, with 104.9%.

As for `CO[C@@H]1CCN(C(=O)Cc2ccsc2)[C@H]1Cc1cccnc1.O=C(O)C(F)(F)F`, the “Percent Effect” value is listed as 94.83%. For the molecule `CC(C)(C)C(=O)NCCC1CN(Cc2ccccc2F)CCO1` (stereo unspecified), the “Percent Effect” value is on record as -7.627%. As to `CNC(=O)C1CCN(C(=O)NCc2ccc(-c3ccn[nH]3)cc2)CC1`, the “Percent Effect” value stood at 139.8%. On to `COCc1nc(C(=O)N2CCCCC2Cn2cc(C)cn2)cs1` (stereo unspecified), for which the “Percent Effect” value was determined as 2.393%. To `Cc1cccc(C(C(=O)NCCc2nc(C)cc(=O)[nH]2)N(C)C)c1` (stereo unspecified) belongs 7.079%; to `c1cc(-c2nc(CN3CCn4c(nnc4C4CC4)C3)cs2)cs1`, -6.477%; to `CCOCC1c2c(cnn2CC2CC2)CCN1Cc1nccs1.O=C(O)C(F)(F)F.O=C(O)C(F)(F)F` (stereo unspecified), 115.2%. Turning to `Cc1cc(C)n(CC(C)NCc2nncn2C2CCCCC2)n1` (stereo unspecified), the “Percent Effect” value is -18.85%. To `COCc1ncn2c1CN(S(=O)(=O)Cc1ccc(C)cc1)CC2.O=C(O)C(F)(F)F` belongs 14.75%; to `CN(C)CCN1CCC2(CCN(C(=O)c3cccc(F)c3)CC2)C1=O.O=C(O)C(F)(F)F`, 96.95%; to `COCC(=O)N1CC(c2ccnc(Nc3cc(C(F)(F)F)ccn3)n2)C1`, 171.1%. To `c1ncn(CC2CCCCN2Cc2csc(C3CCCC3)n2)n1` (stereo unspecified) belongs 3.175%; to `O=C(NCC1(O)CCc2ccccc21)Nc1ccc2c(c1)OCO2` (stereo unspecified), -4.749%.

As to `c1ccc2oc(N3CCCC3Cn3cncn3)nc2c1` (stereo unspecified), the “Percent Effect” value was determined as 106.1%. `CCS(=O)(=O)N1CCCC2(CCCN2C(=O)c2cscn2)C1` (stereo unspecified): the “Percent Effect” value is listed as -8.968%.

For `N#Cc1ccccc1C(=O)N1CCC2(CC(=O)NC2=O)C1` (stereo unspecified), the “Percent Effect” value turned out to be -23.72%. To `O=C(Nc1ccc(CC(=O)N2CCCC2)cc1)NC1CC1` belongs 116.7%; to `O=C(NC1CCN(c2ccccc2OC(F)F)C1)c1c[nH]nn1` (stereo unspecified), 107.7%. As to `c1ccc(C(Cn2cccn2)Nc2cnccn2)cc1` (stereo unspecified), the “Percent Effect” value was 93.79%.

Regarding `O=C(NCC1CC1)C1CCC2(CCN(C(=O)c3cccnc3)CC2)O1.O=C(O)C(F)(F)F` (stereo unspecified), the “Percent Effect” value is listed as 93.2%. Consider `CCN1CCNC(=O)C12CCN(S(=O)(=O)c1ccccc1)CC2`, for which the “Percent Effect” value is listed as -28.29%. To `Cc1occc1C(=O)NCC(=O)N1CCCC(c2ccccc2)CC1` (stereo unspecified) belongs 4.823%; to `CCC1CCC(NCCN2CCOCC2)CC1` (stereo unspecified), -1.764%; to `CCOCCCNC(=O)Nc1ccc(F)c(C(N)=O)c1`, 144.9%. Then `COc1ccc(C(C(=O)O)N(C)CCN2CCCC2)cc1F` (stereo unspecified), with 3.754%. For `c1ccc(-c2ncc3c(n2)C2(CCN(c4ncccn4)C2)COC3)cc1` (stereo unspecified), the “Percent Effect” value is -0.2326%. For `CC(C)n1ncc2cc(NC(=O)N3CCC(N4CCCC4)C3)cnc21` (stereo unspecified), the “Percent Effect” value is -0.151%.

On to `O=C(O)C(F)(F)F.O=C(O)C(F)(F)F.c1cc(CN2CC[C@@H]3[C@@H](CO[C@H]3CN3CCOCC3)C2)cs1`, for which the “Percent Effect” value was found to be 92.79%. For the molecule `CCn1c(=O)n(CC)c2cc(S(N)(=O)=O)ccc21`, the “Percent Effect” value is reported as 88.83%.

For `COc1ccc(-c2noc([C@@H](C)NC(=O)NC(C)(C)C)c2C(=O)O)cc1`, the “Percent Effect” value was -18.05%. To `c1csc(CN2C[C@H]3CCC[C@@]3(COCC3CCOCC3)C2)n1` belongs 5.846%; to `Cc1ncsc1CN1C[C@@H](OCC(=O)N(C)C)[C@H]2OCCC[C@H]21.O=C(O)C(F)(F)F`, -4.628%. For the molecule `Cc1ccc(S(=O)(=O)NCc2[nH]ncc2Br)cc1C`, the “Percent Effect” value is -4.089%. On to `CCc1cnc(C)nc1NCCN1CCCC(C(N)=O)C1` (stereo unspecified), for which the “Percent Effect” value was 3.304%. Then `O=C1OCCN1CC(=O)N1C[C@H]2CC[C@@H]1CN(C(=O)c1cccnc1)C2`, with -9%; and `CC(C)C(C)NC(=O)Nc1ccccc1CN1CCOCC1` (stereo unspecified), with -2.62%. To `CCOc1cccc(COC(=O)c2cscn2)n1` belongs -4.907%. Then `Cc1nn(C)cc1CN1CCc2c(nc(-c3ccccn3)[nH]c2=O)C1`, with 96.61%; and `Cc1cc(NCC(=O)NCC(F)(F)F)nc(-c2ccncc2)n1`, with 6.905%; and `COc1ccccc1C(=O)NS(=O)(=O)c1cccc(C#N)c1`, with 106.4%. `O=C(O)C(F)(F)F.O=C1COC2(CCN(Cc3nccs3)CC2)CN1CC1CC1`: the “Percent Effect” value is on record as -7.755%. For `CC(C)N(Cc1nccn1C)C(=O)c1cc(Cl)c[nH]c1=O`, the “Percent Effect” value was -15.2%. Take `COc1ccc(CCN2CCCC2Cn2nc(C)nc2C)cc1` (stereo unspecified): the “Percent Effect” value is reported as -8.655%. For `CN(C)Cc1ccc(C2CCCCN2C(=O)c2ncccc2O)cc1` (stereo unspecified), the “Percent Effect” value is 1.796%. For the molecule `Cc1cccnc1CN1CCN(C(=O)CCn2ccccc2=O)CC1`, the “Percent Effect” value was -35.18%. Turning to `O=C(O)c1cc(C2=CCCCC2)cc(S(=O)(=O)NCc2ccccn2)c1`, the “Percent Effect” value was -10.69%. Consider `CC(=O)NCCNC(=O)Nc1cccc(Cl)c1SC(F)F`, for which the “Percent Effect” value is reported as -0.5749%. To `Cc1ccccc1CNC(=O)CNc1ccc(OC2CCOC2)cc1` (stereo unspecified) belongs 97.09%. Regarding `Cn1ccnc1NC[C@@H]1CCC[C@@H]2CN(Cc3nccs3)C[C@@H]21.O=C(O)C(F)(F)F`, the “Percent Effect” value is on record as -0.855%. To `Cc1ccc(C)c2c(C)c(C(=O)NCCC(=O)N3CCOCC3)oc12` belongs 9.055%.

As for `Cc1ccc2c(c1)c(CNC(=O)C1CC(=O)N(CCN(C)C)C1)nn2C` (stereo unspecified), the “Percent Effect” value is on record as 14.04%.

As to `CN1CC(NC(=O)Cc2csc(C(C)(C)C)n2)CCC1=O` (stereo unspecified), the “Percent Effect” value is given as -3.161%. To `Cc1ccsc1CNC(=O)NC(C)c1ccc2c(c1)CCC(=O)N2` (stereo unspecified) belongs 96.96%; to `Cc1oc2nc[nH]c(=O)c2c1C(=O)N1CCCC(n2cccn2)C1` (stereo unspecified), -6.627%.

With `CN1C(=O)CO[C@H](c2ccc(NC(=O)Cc3cccs3)cc2)[C@H]1CO`, the “Percent Effect” value is -17.64%. Then `N#Cc1c(Cl)nsc1NCC1(c2ccccc2)CCC1`, with 12.51%.
